Screening data deposited in PubChem by ICCB-Longwood Screening Facility, Harvard Medical School.
MenB inh: Mtb MenB enzyme inhibition | hit rate 0.43% among 100,000 | AID 540299 | MenB enzyme assay, absorbance read-out | P9WNP5 | inhibition, % (concentration not given with the values); in the data active means inhibition above about 21%, passing the limit was not always enough
Target sequence (P9WNP5 whole entry, looked up): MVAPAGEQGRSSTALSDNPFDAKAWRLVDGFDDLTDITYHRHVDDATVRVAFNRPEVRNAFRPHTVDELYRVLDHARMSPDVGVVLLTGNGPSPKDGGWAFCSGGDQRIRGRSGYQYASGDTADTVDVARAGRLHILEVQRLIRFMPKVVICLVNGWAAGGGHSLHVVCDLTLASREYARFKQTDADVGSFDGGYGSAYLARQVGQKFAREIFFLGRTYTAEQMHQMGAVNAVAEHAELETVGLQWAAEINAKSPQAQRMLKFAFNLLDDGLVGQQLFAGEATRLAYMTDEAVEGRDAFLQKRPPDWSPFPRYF
Polio RdRp inh: inhibitors of poliovirus RNA polymerase binding and polymerization | poliovirus polymerase elongation, fluorescence polarization; hits give low values | % elongation, % (compound at 16.7 µg/mL) | hit rate 0.66% among 150,000 | AID 588519; in the data active means % elongation below about 90%
MbtI inh: MbtI salicylate synthase inhibition; P9WFX0; purified MbtI enzyme, fluorescence intensity read-out; inhibition, % (concentration not given with the values); hit rate 0.89% among 100,000; AID 493033; in the data active means inhibition mostly above about 56%, no sharp cut-off; inactive means mostly below about 77%
* marks the source's active call; other numbers are inactive results; i = inactive; / = no result given. Most compounds without a hit are left out; they make up all but 1.4% or so of the library.

SMILES	MenB inh	Polio RdRp inh	MbtI inh
CN(C)S(=O)(=O)c1ccc(NCC(=O)N2CCN(c3ccccc3)CC2)cc1	7	99	20
Cc1ccc(NC(=O)C(C)Sc2nc(N)cc(=O)[nH]2)cc1 (stereo not drawn)	/	/	-15
O=C(O)C1Nc2ccccc2C2C=CCC12 (stereo not drawn)	10	37	/
CCOCCCNc1n[nH]c(=S)s1	-2	88*	93
CCO/C=C1\C(=O)N(Cc2ccccc2)C(=O)c2ccccc21	/	62*	-5
CCc1ccc(NC(=O)C2CCCN(S(=O)(=O)N3CCOCC3)C2)cc1 (stereo not drawn)	-3	103	-7
Cc1ccc2c(CC(=O)N3CCSC3=Nc3ccccc3C)coc2c1	-9	105	4
Cc1nnc(-c2ccccn2)[nH]c1=O	-2	104	0
CCOc1cc(CNc2ccc(O)cc2)ccc1OCc1ccc(Cl)cc1	/	80*	/
Cc1ccc(Cl)cc1NC(=O)Nc1cn(CC(C)C)c(=O)c2ccccc12	/	69*	/
CC1CCCCN1C(=O)Cc1coc2ccc3ccccc3c12 (stereo not drawn)	-12	112	-27
CC1(C)CC(NC(=O)CCCC(=O)O)CC(C)(C)N1	-6	102	-19
O=C(CC(NCc1ccccc1)C(=O)O)Nc1cccnc1 (stereo not drawn)	13	102	19
S=c1nc(Cc2cccs2)[nH]c2ccccc12	-81	102	24
CC(=O)Nc1ccc(-n2ccnc2P(=O)(O)c2ccccc2)cc1	9	94	5
CN(Cc1ccccc1)C(=O)CNC(=O)Cn1ccc2ccccc2c1=O	7	99	5
CCCSCCCn1cnc2c([nH]c3cc(OC)ccc32)c1=O	3	102	-3
CS/C(=C(/C#N)S(=O)(=O)C(C)C)N1CCCCC1	-21	105	13
S=C(Cc1ccc2c(c1)OCCO2)N1CCOCC1	-49	83*	92*
CCCCCc1c(O)c2ccccc2[nH]c1=O	-3	101	i
CC(C)N(C)NC(=S)Nc1ccccc1	41*	100	-19
O=C(CCCN1C(=O)c2ccccc2C1=O)NC1=NCCS1	-17	100	2
CCN(CC)S(=O)(=O)c1ccc(C(=O)Nc2nc(-c3ccc4c(c3)OCO4)cs2)cc1	-42	101	10
O=C(OCn1nnc2ccccc2c1=O)C1CCCCC1	23	102	6
CCS(=O)(=O)c1nnnn1-c1ccccc1	42*	103	29
SMILES	MenB inh	Polio RdRp inh	MbtI inh
COc1ccc(C2=C(C(C)=O)Sc3nnc(-c4ccccc4)n3N2C(C)=O)cc1	/	102	/
COC(=O)CNC(=O)c1ccc(OC)cc1	5	104	6
O=C(NCCc1ccccc1)C1CCN(Cc2cc3ccccc3n2Cc2cccc(Cl)c2)CC1	/	106	/
CC1=CC(=O)C(N(C)c2ccccc2)=CC1=O	/	103	85*
Cc1c(Cl)cccc1N1C(=O)C=CC1=O	/	102	99*
Cc1ccc(S(=O)(=O)/C=C/C#N)cc1	6	101	79*
C=CCn1c(SCC(=O)Nc2cc(C)on2)nnc1C1COc2ccccc2O1 (stereo not drawn)	-12	101	-16
COc1ccccc1-c1noc(CCC(=O)O)n1	-2	101	-4
Cc1ccc(C(=O)CC(NCCN2CCOCC2)C(=O)O)cc1 (stereo not drawn)	33*	103	/
CS(=O)(=O)c1ccc(NC(=O)CSCc2ccc(F)cc2)cc1	9	103	4
Cc1cc2c(NC(=O)COCC(=O)O)cccc2nn1	8	65*	2
CCN1CCCC1CNC(=O)c1cc2ccc3cccnc3c2[nH]1 (stereo not drawn)	-3	102	-9
O=C(CC1CCCCC1)NCC1CCCO1 (stereo not drawn)	31*	103	2
Cc1ccccc1Nc1nc(N)nc(COC(=O)Cc2c[nH]c3ccccc23)n1	-2	108	-9
O=C(NCCc1c[nH]c2ccccc12)NC1CC(=O)N(c2ccccc2)C1 (stereo not drawn)	-25	97	-7
CC(=O)Oc1ccccc1C(=O)NCc1ccc(C)cc1	-2	107	/
COc1ccc(OCCSc2nc3ccccc3n2CC(=O)N2CCOCC2)cc1	/	107	/
CCC(=O)Nc1nnc2n1CCS2	/	107	/
Cc1cccc(NC(=O)c2cnn(-c3ccc(F)cc3)c2C2CCN(C(=O)OC(C)(C)C)CC2)c1C	-3	100	3
CCOC(=O)Cn1cnc(=O)c(C#N)c1C	-6	99	-8
Cn1c(C(=O)NCCC2=CCCCC2)cc2c(=O)n(C)c3ccccc3c21	-5	103	-3
O=C1NC(=S)S/C1=C1\OC(=O)c2ccccc21	i	104	0
NCc1ccccc1OC(F)(F)F	2	103	6
CCC(C)N(CN1C(=S)SC2=NC(=O)CCCN21)C(C)CC (stereo not drawn)	-26	101	83
O=C(N/N=C/C1=COCCO1)c1cccnc1	-2	107	15
SMILES	MenB inh	Polio RdRp inh	MbtI inh
CN(c1ccc(O)cc1)c1nc(-c2cccs2)cs1	-38	102	9
CN(C)c1ccc(/C=C/c2noc(-c3ccccc3O)n2)cc1	/	110	/
COc1ccc2oc(C(=O)N3CCN(S(=O)(=O)c4ccc5c(c4)OCCO5)CC3)c(C)c2c1	-24	105	36
COc1ccc(/C=C2\SC(=O)NC2=S)cc1OC	-65	90	64*
CCOC(=O)c1c(-c2ccc(C)o2)csc1NC(=S)NC(=O)N(C)C	-65	99	85*
Cc1ccc(C(=O)CC2(O)C(=O)N(CCc3ccccc3)c3ccc(Cl)cc32)cc1 (stereo not drawn)	/	102	/
COc1ccc(Cl)cc1NC(=O)c1sc(=S)n(C)c1N	-24	72*	88*
O=C(c1ccccc1)c1ccc(C(=O)c2ccccc2)cc1	1	82*	/
O=C1c2c(O)ccc(O)c2C(=O)c2c(NCCNCCO)ccc(NCCNCCO)c21	0	-53*	-7
O=C(O)CCC(=O)Nc1ccc(N2CCCCC2)c(C(=O)O)c1	-18	101	5
COC(=O)C1=C(C)NC(=O)C1(NS(=O)(=O)c1ccc(C)cc1)C(F)(F)F (stereo not drawn)	3	99	-2
CCOc1ccc(/C=C(\C#N)C(=O)Nc2sc3c(c2C(=O)OC)C(C(=O)OC)CC3)cc1OC (stereo not drawn)	/	73*	/
COC(=O)c1ccc(-n2c(C)cc(-c3csc(N)n3)c2C)cc1	-20	102	-11
COc1ccc(/C=C2/SC(=S)N(CCC(=O)O)C2=O)cc1	-300	105	/
C=CCn1c(CSc2nc(N)cc(N)n2)n[nH]c1=S	-1	102	68
COc1cc(NC(=O)C(C)(C)C)ccc1Br	12	102	-2
O=C(c1ccco1)N1CCN(C(=O)c2ccco2)CC1	-36	104	-6
CC(C(=O)Nc1ccccc1)N(c1nccs1)S(=O)(=O)c1ccccc1 (stereo not drawn)	-10	109	-4
Cc1cc2c3c([nH]c2cc1S(=O)(=O)N1CCCC1)CCCC3=O	-24	101	-7
CC1CCN(C(=O)c2ccc(C(C)(C)C)cc2)CC1	2	98	/
COC(C(=O)NCc1ccc2c(c1)OCO2)c1ccccc1 (stereo not drawn)	-23	100	-15
CC1=CC(=O)C(CCOCCC2=CC(=O)C(C)=CC2=O)=CC1=O	-4	101	100*
Cc1ccc(CN(C)C(=O)CSc2nc(N)cc(N)n2)cc1	1	103	-1
Cc1cccc(NC(=O)c2c(NC(=O)c3ccccc3)sc3c2CCCC3)c1	/	75*	/
